PubChem BioAssay (Tox21)
“And” between values parts separate entries of the source, which are not always exact repeats. Identical values can stand only once. Inconclusive results are not listed. The source made the active and inactive calls. The call rests on the fitted dose curve.

The compounds below were run against Acetylcholinesterase (Homo sapiens) (UniProt P22303) (assay: Acetylcholinesterase (AChE) small molecule antagonists: colormetric cell-based qHTS assay (AID 1347395; further: nearly all actives have a fitted effect of over 30% in size)). Conditions: SH-SY5Y cells AChE activity, colorimetric (Ellman); series mostly up to 115 µM; activity, negative = inhibition: at the top concentration.
Method in brief: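 Colorimetric read-out: DTNB detects thiocholine released when cellular AChE in SH-SY5Y cells hydrolyses acetylthiocholine. Cells attached overnight, received compound for 30 min at 37 C, then substrate mix for 90 min at 37 C.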
On the % scale 0 is the no-effect control and ±100 the full control effect; potency means the concentration at half of the fitted maximal effect.

Sequence of Acetylcholinesterase (Homo sapiens) (P22303 whole entry, looked up): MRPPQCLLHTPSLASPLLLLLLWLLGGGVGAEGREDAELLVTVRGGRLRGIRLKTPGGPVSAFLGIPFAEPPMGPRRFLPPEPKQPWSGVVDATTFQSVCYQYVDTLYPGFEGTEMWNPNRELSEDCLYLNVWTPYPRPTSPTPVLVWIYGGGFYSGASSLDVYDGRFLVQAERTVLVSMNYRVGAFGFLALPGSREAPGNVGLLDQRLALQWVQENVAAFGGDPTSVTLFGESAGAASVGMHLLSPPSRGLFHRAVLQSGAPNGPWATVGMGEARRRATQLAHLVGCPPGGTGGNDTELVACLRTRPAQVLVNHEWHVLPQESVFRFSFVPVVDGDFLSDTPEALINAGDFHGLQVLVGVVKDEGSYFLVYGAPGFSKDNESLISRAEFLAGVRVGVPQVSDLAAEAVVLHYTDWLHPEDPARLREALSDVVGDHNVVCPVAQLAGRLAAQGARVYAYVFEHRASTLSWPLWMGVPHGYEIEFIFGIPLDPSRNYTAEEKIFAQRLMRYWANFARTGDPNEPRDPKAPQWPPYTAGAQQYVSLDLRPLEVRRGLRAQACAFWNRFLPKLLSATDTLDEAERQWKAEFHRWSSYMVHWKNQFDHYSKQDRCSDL

SMILES | activity, negative = inhibition | Potency
NC(=O)c1ccc([N+](=O)[O-])cc1 | -0.382% (inactive) | –
CC(=O)Nc1ccc(OCC(O)CNC(C)C)cc1 (stereo not given) | -2.64% [at 52.9 µM] (inactive) | –
CN(C)CCCN(C)C | 3.16% [at 10.5 µM] (inactive) | –
CCCc1ccccc1O | 3.08% (inactive) | –
COc1cc(C(=O)N2CCCCCCC2)cc(OC)c1OC | 0.909% [at 52.9 µM] (inactive) | –
C[C@H]1C[C@H]2[C@@H]3CCC4=CC(=O)C=C[C@]4(C)[C@@]3(F)[C@@H](O)C[C@]2(C)[C@@]1(O)C(=O)COP(=O)(O)O | 2.82% (inactive) | –
Cc1ccccc1OCC(O)CO (stereo not given) | 1.01% [at 52.9 µM] (inactive) | –
CCCCCCCCCCCCCCO | – | inactive
CC(C)(O)C#CC(C)(C)O | -0.374% (inactive) | –
Oc1ccccc1O | – | inactive
Cc1ccccc1Cl | – | inactive
CCN1C(=O)c2ccccc2C1Nc1ccc(OCCN2CCCCC2)cc1 (stereo not given) | -3.85% [at 52.9 µM] (inactive) | –
CCc1ccc(Br)cc1 | 7.92% (inactive) | –
CC1=CC(=O)CCC1 | 2.31% (inactive) | –
CC(O)CN (stereo not given) | 1.89% (inactive) | –
CCc1c(C(=O)O)c(=O)cnn1-c1ccc(Cl)cc1 | -1.89% (inactive) | –
CC(=O)O[C@@H]1CC2C3CCc4cc(OC(=O)c5ccccc5)ccc4C3CCC2(C)[C@H]1OC(C)=O (stereo not given in full) | 1.13% [at 52.9 µM] (inactive) | –
Cc1ccc2c(n1)Oc1ccc(C(C)C(=O)OCC(=O)N(C)C)cc1C2 (stereo not given) | – | 15.5 µM (active) and 12.3 µM (active)
O=C1c2ccccc2C(=O)C1c1ccc2ccccc2n1 | 1.58% [at 52.9 µM] (inactive) | –
O=C(O)Cc1c(Cl)ccc(Cl)c1Cl | 1.47% (inactive) | –

SMILES | activity, negative = inhibition | Potency
O=C(O)C(=O)Nc1cccc(-c2nn[nH]n2)c1 | 0.824% [at 52.9 µM] (inactive) | –
C=C(C)C(=O)OCCCCCCCCCCCCCCCCCC | 0.231% [at 23.6 µM] (inactive) | –
CCC(C)OC(=O)c1ccc(O)cc1 (stereo not given) | – | inactive
CCCCCC(=O)OCCc1ccccc1 | -2.65% (inactive) | –
C=C(C)C(=O)OCCOC(=O)CC(C)=O | -0.446% (inactive) | –
CCOC(=O)Cn1cccc1-c1nc(-c2ccc(OC)cc2)c(-c2ccc(OC)cc2)s1 | 0.352% [at 52.9 µM] (inactive) | –
CC1COc2ccccc2N1C(=O)C(Cl)Cl (stereo not given) | -2.1% (inactive) | –
Cc1ccc(C(C)C)cc2c(C)ccc1-2 | 1.18% [at 52.9 µM] (inactive) | –
Cc1c[nH]c2ccccc12 | -2.38% [at 52.9 µM] (inactive) | –
N=C(N)N | -1.51% [at 52.9 µM] (inactive) | –
CC(=O)NCCO | 4.35% (inactive) | –
CCS(=O)(=O)c1ccc(OC)c(C(=O)OC)c1 | 0.455% [at 52.9 µM] (inactive) | –
CCCCN(CCCC)C(=O)N(CCCC)CCCC | -1.85% (inactive) | –
CC(C)OC(=O)c1cc(C(=O)OC(C)C)cc([N+](=O)[O-])c1 | -1.52% (inactive) | –
ON=C1CCCCC1 | – | inactive
O=C(O)[C@H](O)[C@@H](O)[C@H](O[C@@H]1O[C@H](CO)[C@H](O)[C@H](O)[C@H]1O)[C@H](O)CO | 0.0881% [at 52.9 µM] (inactive) | –
CCCCCCCCCCCCCC(=O)OCC | 1.66% (inactive) | –
CC(CCO)CCCC(C)(C)O (stereo not given) | -2.2% (inactive) | –
O=c1oc(=O)c2cc3c(=O)oc(=O)c3cc12 | – | inactive
CC(=O)c1ccc2c(c1)N(CCCN(C)C)c1ccccc1S2 | -8.76% [at 52.9 µM] (inactive) | –
